Results filed as inconclusive are left out. Calls of active or inactive are those of the source. Calls come from the whole dose curve; as a rule, active = well fitted cell-killing curve with a large enough effect; inconclusive = small, poorly fitted or top-dose-only effect, or effect the other way; inactive = flat fitted curve, though single readings scatter. *1 amine or outer side, *2 acyl side, *3 side chain or, on linkers, in order; H or OH if unused. Where a SMILES comes first, the peptide text is derived from it. [ ]: non-standard residue; d: D form. X4 = CC(C)=CCc1cc(C(O)C(N[*:1])C(=O)[*:2])ccc1O

The results in this text go back to PubChem BioAssay (NCATS).
% is set by controls: 0 for no effect and ±100 for the full control effect.

This experiment concerns JEG-3. Kind of experiment: Primary qHTS to identify gynecologic anti-cancer compounds using libraries of approved drugs and bioactive compounds (AID 1345084). Note: nearly all actives have a fitted effect of over 55% in size. Conditions: Gynecologic cancer cell panel viability, ATPlite luminescence, 48 h; series mostly up to 57.5 µM; activity change, negative = cytotoxicity: at the top concentration. A digest of the protocol:
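ATP-based viability (ATPlite), 1,000 cells/well, 16 h pre-incubation, 48 h compound at 37 C, 5% CO2, 15 min RT before read.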
For `CN(C)CC1CCOC1(c1ccccc1)c1ccccc1` (centres undefined), the “activity change, negative = cytotoxicity” value was 4.94% [at 25.3 µM] (inactive).
Regarding `O=C(OC1C=C(CO)C2C(OC3OC(CO)C(O)C(O)C3O)OC=CC12)c1ccc(O)cc1` (centres undefined), the “activity change, negative = cytotoxicity” value was 1.36% [at 25.3 µM] (inactive).
Turning to `CC1(C)CC[C@]2(C(=O)OC3OC(CO)C(O)C(O)C3O)CC[C@]3(C)C(=CCC4[C@@]5(C)CC[C@H](OC6OC(C(=O)O)C(O)C(OC7OC(CO)C(O)C(O)C7O)C6O)C(C)(C)C5CC[C@]43C)C2C1` (some centres undefined), the activity change, negative = cytotoxicity was 1.51% [at 11.6 µM] (inactive).
To `CC(C)=CCc1cc(C(O)C2NC(=O)CNC(=O)C(Cc3c[nH]c4ccccc34)NC(=O)C3CCCN3C(=O)CNC(=O)C(C(C)C)NC(=O)CNC2=O)ccc1O` (centres undefined) (cyclo(G[X4]GVGPW); configuration not given here) belongs 7.66% [at 11.6 µM] (inactive); to `COc1ccc(CCO[C@@H]2CCCC[C@H]2N2CC[C@@H](O)C2)cc1OC`, 0.148% (inactive); to `COC(=O)C1=CO[C@@H](O[C@@H]2O[C@H](CO)[C@@H](O)[C@H](O)[C@H]2O)[C@@H]2C(COC(C)=O)=C[C@H](O)[C@H]12`, -3.36% [at 25.3 µM] (inactive).
As for `CC12CCC(OC3OC(CO)C(O)C(OC4OC(CO)C(O)C(O)C4O)C3O)CC1=CCC1C2CCC2(C)/C(=C3/COC(=O)C3)CCC12O` (centres undefined), the figure is 2.84% [at 25.3 µM] (inactive); as for `C/C1=C\[C@H]2OC(=O)[C@@H](C)[C@@H]2CC/C(C(=O)O)=C/CC1`, -2.54% (inactive).
To `CC12CCC(OC3OC(CO)C(O)C(OC4OC(CO)C(O)C(O)C4O)C3O)CC1CCC1C2CCC2(C)/C(=C3/COC(=O)C3)CCC12O` (centres undefined) belongs -7.06% [at 25.3 µM] (inactive); to `CC1(C)CCC[C@@]2(C)C1[C@H](OC(=O)/C=C/C=C/C(=O)O)C=C1COC(=O)[C@@]12O` (some centres undefined), 4.27% [at 38.5 µM] (inactive).
Regarding `CO/N=C(/C(=O)N[C@@H]1C(=O)N2C(C(=O)O)=C(Cn3ccc(=N)n3CCO)CS[C@H]12)c1csc(N)n1`, the “activity change, negative = cytotoxicity” value is -0.384% (inactive).
For `CC(C)=CCC[C@](C)(O)[C@H]1CC[C@]2(C)[C@@H]1[C@H](O)CC1[C@@]3(C)CC[C@H](O)C(C)(C)[C@@H]3[C@@H](O[C@@H]3O[C@H](CO)[C@@H](O)[C@H](O)[C@H]3O[C@@H]3O[C@H](CO)[C@@H](O)[C@H](O)[C@H]3O)C[C@]12C` (some centres undefined), the “activity change, negative = cytotoxicity” value was -2.96% [at 25.3 µM] (inactive).
On to `C[C@@H]1O[C@@H](O[C@H]2[C@H](OC(=O)[C@]34CCC(C)(C)C[C@H]3C3=CCC5[C@@]6(C)C[C@H](O)[C@H](O[C@@H]7O[C@H](CO)[C@@H](O)[C@H](O)[C@H]7O)[C@@](C)(CO)C6[C@H](O)C[C@@]5(C)[C@]3(C)CC4)OC[C@H](O)[C@@H]2O)[C@H](O)[C@H](O)[C@H]1O[C@@H]1OC[C@@H](O)[C@H](O[C@@H]2OC[C@](O)(CO)[C@H]2O)[C@H]1O` (some centres undefined), for which the activity change, negative = cytotoxicity was 3.02% [at 6.55 µM] (inactive).
As for `CC(=O)OC1C(O)CC2(C)C(CCC(C)C23Cc2c(O)cc(CO)c(C=O)c2O3)C1(C)C` (centres undefined), the figure is 1.94% [at 25.3 µM] (inactive).
With `C/C(=C\CCC(C)CCO)C(=O)OC1(C)CCC2C(C(=O)O)=COC(OC3OC(CO)C(O)C(O)C3O)C21` (centres undefined), the “activity change, negative = cytotoxicity” value is -1.3% [at 25.3 µM] (inactive).
To `NC1(C(=O)NC(CCO)c2ccc(Cl)cc2)CCN(c2ncnc3[nH]ccc23)CC1` (centres undefined) belongs -0.866% (inactive); to `CC1(C)CCCC2(C)C(C(=O)O)=CCC12` (centres undefined), -7.03% (inactive); to `CCC(C)/C=C(C)/C=C/c1cc2c(cn1)C(=O)C(C)(OC(C)=O)C(O)=C2Cl` (centres undefined), -0.729% [at 38.5 µM] (inactive).
As to `O=S(=O)(Nc1ccccn1)c1ccc(N=Cc2c(O)[nH]c3ccc4ncsc4c23)cc1`, the activity change, negative = cytotoxicity was 3.65% [at 11.6 µM] (inactive).
Turning to `CC(O)/C=C/C1(O)C(C)C(O[C@@H]2O[C@H](CO)[C@@H](O)[C@H](O)[C@H]2O)C(O)CC1(C)C` (some centres undefined), the “activity change, negative = cytotoxicity” value is -11.1% [at 25.3 µM] (inactive).
To `C[C@@H]1O[C@@H](O[C@H]2[C@H](OC(=O)[C@]34CCC(C)(C)C[C@H]3C3=CCC5[C@@]6(C)CC[C@H](O[C@@H]7O[C@H](C(=O)O)[C@@H](O)[C@H](O)[C@H]7O[C@@H]7O[C@H](CO)[C@H](O)[C@H](O)[C@H]7O)[C@@](C)(C=O)C6CC[C@@]5(C)[C@]3(C)C[C@H]4O)O[C@H](C)[C@H](O[C@@H]3O[C@H](C)[C@H](O)[C@H](O)[C@H]3O)[C@@H]2O)[C@H](O)[C@H](O)[C@H]1O[C@@H]1OC[C@@H](O)[C@H](O[C@@H]2O[C@H](CO)[C@@H](O)[C@H](O)[C@H]2O)[C@H]1O` (some centres undefined) belongs -1.59% [at 6.55 µM] (inactive); to `COC(=O)C12CCC(C)C(C)C1C1=CCC3C4(C)CCC(OC(C)=O)C(C)(C)C4CCC3(C)C1(C)CC2` (centres undefined), -7.83% [at 25.3 µM] (inactive).
To `C=C1C(=O)O[C@H](CCC)[C@H]1C(=O)O` belongs -2.54% (inactive); to `CCOc1cc(CC(=O)NC(CC(C)C)c2ccccc2N2CCCCC2)ccc1C(=O)O` (centres undefined), 7.35% (inactive); to `COC1=CC(=O)CC(C)C12Oc1cc(OC)cc(O)c1C2=O` (centres undefined), 0.232% (inactive).
Regarding `O=C1CCC(=O)N(O)CCCCCNC(=O)CCC(=O)N(O)CCOCCNC(=O)CCC(=O)N(O)CCCCCN1`, the “activity change, negative = cytotoxicity” value was -3.76% [at 25.3 µM] (inactive).
With `CCc1ccc(Cc2ccc3c(c2)[C@]2(OC3)O[C@H](CO)[C@@H](O)[C@H](O)[C@H]2O)cc1`, the “activity change, negative = cytotoxicity” value was -2.54% (inactive).
As for `C=C(C(=O)O)C1CCC2(C)CCC(O)C(=C)C2C1` (centres undefined), the figure is 1.75% (inactive); as for `C=C(C)C1CCC2(C(=O)O[C@@H]3O[C@H](CO[C@@H]4O[C@H](CO)[C@@H](O)[C@H](O)[C@H]4O)[C@@H](O)[C@H](O[C@@H]4O[C@@H](C)[C@H](O)[C@@H](O)[C@H]4O)[C@H]3O)CCC3(C(=O)O)C(CCC4C5(C)CCC(O)C(C)(C)C5CCC43C)C12` (some centres undefined), 18.7% [at 11.6 µM] (inactive); as for `CC(NC(=O)C(O)C(C)C)C(=O)NC1C(=O)N(C)CCc2ccccc21` (centres undefined), -8.65% (inactive).
Turning to `CNC(C)C(=O)NC(C(=O)N1CCCC1c1nc(C(=O)c2ccc(F)cc2)cs1)C1CCCCC1` (centres undefined), the “activity change, negative = cytotoxicity” value is -6.97% (inactive).
`CC(=O)O[C@@H]1[C@H](O)[C@@H](O[C@@H]2O[C@@H](C)[C@H](O[C@@H]3OC[C@@H](O)[C@H](O[C@@H]4OC[C@@H](O)[C@H](O)[C@H]4O)[C@H]3O)[C@@H](O[C@@H]3O[C@H](CO)[C@@H](O)[C@H](O)[C@H]3O)[C@H]2O)[C@H](OC(=O)[C@]23CCC(C)(C)C[C@H]2C2=CCC4[C@@]5(C)CC[C@H](O[C@@H]6O[C@H](C(=O)O)[C@@H](O)[C@H](O[C@@H]7OC[C@@H](O)[C@H](O)[C@H]7O)[C@H]6O[C@@H]6O[C@H](CO)[C@H](O)[C@H](O)[C@H]6O)[C@@](C)(C=O)C5CC[C@@]4(C)[C@]2(C)CC3)O[C@@H]1C` (some centres undefined): the activity change, negative = cytotoxicity is -8.94% [at 6.55 µM] (inactive).
For the molecule `CCN(Cc1cccnc1)C(=O)CN(c1ccc(OC)nc1)S(=O)(=O)c1ccccc1C`, the “activity change, negative = cytotoxicity” value is -3.01% (inactive).
As for `COc1ccc(CN2C(=O)C(=O)c3cc(S(=O)(=O)N4CCC[C@H]4COc4cccnc4)ccc32)cc1`, the figure is -7.63% (inactive); as for `CC1=CC(=O)[C@]2(O[C@@H]3O[C@@H](C)[C@H](O)[C@@H](O)[C@H]3OC(=O)/C=C/c3ccccc3)C=CO[C@@H](O[C@@H]3O[C@H](CO)[C@@H](O)[C@H](O)[C@H]3O)[C@H]12`, -15.5% [at 25.3 µM] (inactive); as for `O=C(O)c1ccccc1NC(=O)N1CCC(c2ccccc2C(F)(F)F)CC1`, -1.48% (inactive).
To `Nc1nc2c(ncn2[C@@H]2O[C@H](CO)[C@@H](O)[C@H]2O)c(=O)[nH]1` belongs 18.3% (inactive); to `C/C1=C\C[C@]2(C)C(=O)C(O)=C([C@H](C)CO)[C@H]2C/C=C(\C)[C@@H](O)CC/C(C)=C/CC1`, -1.23% [at 38.5 µM] (inactive).
Turning to `C[C@]12C[C@@H](O)[C@@H]3C[C@@]1(O[C@@H]1O[C@H](CO)[C@@H](O)[C@H](O)[C@H]1O)[C@]3(COC(=O)c1ccccc1)C(=O)O2`, the “activity change, negative = cytotoxicity” value was 16.8% [at 25.3 µM] (inactive).
